Results filed as inconclusive are left out. Calls of active or inactive are those of the source. Calls follow the shape of the dose curve; as a rule, active = well fitted curve in the direction sought with a large enough effect; inconclusive = small, poorly fitted or top-dose-only effect, or another doubt; inactive = no such curve, though single readings can be large; an effect the other way counts as inactive or inconclusive.

A short description of one assay: Cell Proliferation Assay against the HBL1 Cell Line (AID 651646).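 Also: cells exposed to compound for 48 h before reading.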 Particulars: HBL1 DLBCL cells; at 46.1 µM (top of the series) unless noted. The procedure, abridged:
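HBL1 ABC DLBCL cells, 500/well in RPMI with 5% FBS, treated for 48 h at 37C. Viability read by CellTiter-Glo luminescence, normalized to DMSO as 100% and 9.2 uM bortezomib as 0%.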
`S=C(NCc1ccc2c(c1)OCO2)N1CCN(c2ncnc3c2oc2ccccc23)CC1`: the viability, percent of control worked out at 40.5%. The same measure, in the same setting: with `CCC(C)n1ncn(-c2ccc(N3CCN(c4ccc(OC[C@H]5CO[C@](Cn6cncn6)(c6ccc(Cl)cc6Cl)O5)cc4)CC3)cc2)c1=O` (stereo not given in full) the figure was 77%; with `C[C@]12CC[C@H](O)CC1=CC[C@@H]1[C@H]2CC[C@]2(C)C(c3cccnc3)=CC[C@H]12`, 52.7%. Consider `Cc1c(C)c2c(c(C)c1O)CCC(C)(COc1ccc(CC3SC(=O)NC3=O)cc1)O2` (stereo not given), for which the viability, percent of control was 81.5%. Same read-out and setting: with `Oc1cccc(-c2nc(N3CCOCC3)c3oc4ncccc4c3n2)c1` the figure was 42.6%; with `COc1cc(Nc2ncc3c(n2)-c2ccc(Cl)cc2C(c2c(F)cccc2OC)=NC3)ccc1C(=O)O`, 53%; with `COc1ccccc1-c1cccc(-c2c(O)c3cc(C#N)c(Cl)cc3[nH]c2=O)c1`, 80.1%. Same read-out and setting: then `OCCC#Cc1nc(-c2ccc(F)cc2)c(-c2ccncc2)n1CCCc1ccccc1`, with 55.3%; and `C/C(=C\C(=O)Nc1ccccc1C(=O)O)c1ccc2ccccc2c1`, with 70.3%.

For the compound `C[C@]1(c2nc3c(C(N)=O)cccc3[nH]2)CCCN1`, the viability, percent of control worked out at 89.5%. Still for that read-out and setting: with `O=C(c1cc(Cc2n[nH]c(=O)c3ccccc23)ccc1F)N1CCN(C(=O)C2CC2)CC1` the figure was 64.8%; with `CN(C)c1ccc(Nc2nc(N)n(C(=O)c3c(F)cccc3F)n2)cc1`, 46.5%. The same measure, in the same setting: then `COc1cc(F)c(F)c(Nc2ccc(I)cc2F)c1NS(=O)(=O)C1(C[C@H](O)CO)CC1`, with 62.4%; and `Cc1ccc(-n2nc(C(C)(C)C)cc2NC(=O)Nc2ccc(OCCN3CCOCC3)c3ccccc23)cc1`, with 65.5%; and `Cc1cc(SCc2sc(-c3ccc(C(F)(F)F)cc3)nc2C)ccc1OCC(=O)O`, with 114%. Still for that read-out and setting: then `CCC(C)(C)C(=O)O[C@H]1C[C@@H](C)C=C2C=C[C@H](C)[C@H](CC[C@@H]3C[C@@H](O)CC(=O)O3)[C@H]21`, with 94.3% [at 15.4 µM]; and `O=C(Nc1cccnc1)N1CCC(Cc2cccc(Oc3ccc(C(F)(F)F)cn3)c2)CC1`, with 46.1%.

Take `CN(C)C(=O)c1ccc(S(=O)(=O)c2ccc(NC(=O)[C@@](C)(O)C(F)(F)F)c(Cl)c2)cc1`: the viability, percent of control worked out at 86.5%. Still for that read-out and setting: then `COc1cc2nccc(Oc3ccc(NC(=O)NC4CC4)c(Cl)c3)c2cc1C(N)=O`, with 83.1%; and `Cc1c(CCOc2ccc(C(=O)O)cc2)c2cc(Cl)ccc2n1C(c1ccccc1)c1ccccc1`, with 34.4%; and `Cc1cc([C@@H](C)Nc2ccccc2C(=O)O)c2nc(N3CCOCC3)cc(=O)n2c1`, with 45.6%.

For the compound `COc1cccc2cc(-c3nc(C4CCC(C(=O)O)CC4)n4ncnc(N)c34)[nH]c12` (stereo not given), the viability, percent of control stood at 58.5%.

As to `C#Cc1cccc(Nc2ncnc3cc(OCCOC)c(OCCOC)cc23)c1`, the viability, percent of control worked out at 74.6%. Still for that read-out and setting: then `CC(=O)NC(C)c1ccc(Oc2ccc(OC(C)C)cc2)cc1` (stereo not given), with 62.8%; and `Cc1cc(C=c2sc3nc4ccccc4n3c2=O)c(C)n1-c1ccccc1`, with 43.7%; and `CCOc1ccn(-c2ccc(F)cc2)c(=O)c1C(=O)Nc1ccc(Oc2ccnc(N)c2Cl)c(F)c1`, with 68.6%. As to `CCCS(=O)(=O)Nc1ccc(F)c(C(=O)c2c[nH]c3ncc(Cl)cc23)c1F`, the viability, percent of control was 70.6%.

As for `COc1ccc(COc2cc3oc(=O)c4cc(C(C)O)ccc4c3cc2OC)cc1` (stereo not given), the viability, percent of control came to 45.7%.

As to `O=C(O)c1ccc(-c2c[nH]c3ccc(-c4ccccc4)cc23)cc1C1CCCC1`, the viability, percent of control is 93.3%.

Regarding `CCCn1c(=O)c2[nH]c(C34CC5CC3C[C@@H](C5)C4)nc2n(CCC)c1=O`, the viability, percent of control was found to be 60.2%. The same measure, in the same setting: then `CC[C@H](Nc1ncnc2nc[nH]c12)c1nc2cccc(F)c2c(=O)n1-c1ccccc1`, with 68.9%. Still for that read-out and setting: then `Cc1cc2c(F)c(Oc3ncnn4cc(OC[C@@H](C)O)c(C)c34)ccc2[nH]1`, with 34.5%. Still for that read-out and setting: with `CCn1c(-c2nonc2N)nc2c(C#CC(C)(C)O)ncc(OC[C@H]3CCCNC3)c21` the figure was 70.2%; with `CC(C)(C)OC(=O)CN(Cc1ccc(Cl)cc1)Cc1ccc([N+](=O)[O-])s1`, 47%.

A further assay in a line: Cell Proliferation Assay against the TMD8 Cell Line (Caspase readout at 16 hrs) (AID 651712). Also: potency is read from the fitted curve at half-maximal effect. The settings on record: TMD8 lymphoma cells, caspase activation luminescence; series mostly up to 46.1 µM. The procedure, abridged: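 TMD8 cells in RPMI with 5% FBS were treated with compound for 16 h at 37 C, then caspase 3/7 activation was read by Caspase-Glo luminescence. Percent activity was scaled to DMSO (0%) and 9.2 uM bortezomib final (100%).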
For the compound `S=C(NCc1ccc2c(c1)OCO2)N1CCN(c2ncnc3c2oc2ccccc23)CC1`, the Potency result was “inactive”.

For the compound `CCC(C)n1ncn(-c2ccc(N3CCN(c4ccc(OC[C@H]5CO[C@](Cn6cncn6)(c6ccc(Cl)cc6Cl)O5)cc4)CC3)cc2)c1=O` (stereo not given in full), the Potency entry is “inactive”. In the case of `O=C(NOC[C@H](O)CO)c1ccc(F)c(F)c1Nc1ccc(I)cc1F`, the Potency entry is “inactive”. For the compound `COc1ccccc1-c1cccc(-c2c(O)c3cc(C#N)c(Cl)cc3[nH]c2=O)c1`, the Potency entry was “inactive”. For the compound `C[C@]1(c2nc3c(C(N)=O)cccc3[nH]2)CCCN1`, the Potency entry is “inactive”. Same read-out and setting: with `CCC(C)(C)C(=O)O[C@H]1C[C@@H](C)C=C2C=C[C@H](C)[C@H](CC[C@@H]3C[C@@H](O)CC(=O)O3)[C@H]21` the entry was “inactive”; with `CN(C)C(=O)c1ccc(S(=O)(=O)c2ccc(NC(=O)[C@@](C)(O)C(F)(F)F)c(Cl)c2)cc1`, “inactive”; with `COc1cc2nccc(Oc3ccc(NC(=O)NC4CC4)c(Cl)c3)c2cc1C(N)=O`, “inactive”. The same measure, in the same setting: with `Cc1c(CCOc2ccc(C(=O)O)cc2)c2cc(Cl)ccc2n1C(c1ccccc1)c1ccccc1` the entry was “inactive”; with `Cc1cc([C@@H](C)Nc2ccccc2C(=O)O)c2nc(N3CCOCC3)cc(=O)n2c1`, “inactive”; with `C#Cc1cccc(Nc2ncnc3cc(OCCOC)c(OCCOC)cc23)c1`, “inactive”. Same read-out and setting: with `CC(=O)NC(C)c1ccc(Oc2ccc(OC(C)C)cc2)cc1` (stereo not given) the entry was “inactive”; with `Cc1cc(C=c2sc3nc4ccccc4n3c2=O)c(C)n1-c1ccccc1`, “inactive”; with `COc1ccc(COc2cc3oc(=O)c4cc(C(C)O)ccc4c3cc2OC)cc1` (stereo not given), “inactive”. Regarding `O=C(O)c1ccc(-c2c[nH]c3ccc(-c4ccccc4)cc23)cc1C1CCCC1`, the Potency entry is “inactive”. The same measure, in the same setting: then `CCCn1c(=O)c2[nH]c(C34CC5CC3C[C@@H](C5)C4)nc2n(CCC)c1=O`, with 18.7 µM (active).

Values taken from PubChem BioAssay (NCATS).
